The nature of assay [1]: binders of probe aFSTL3 on microarray, primary screen, stem cell growth factor project, biochemical, small-molecule microarray, fluorescence 635/667 (AID 1064).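 Further: measures binding of the biotinylated anti-FSTL3 antibody to printed compounds.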 Particulars: higher = more signal.
A short description of assay [2]: binders from COS7 lysate, DM2A8 probe, primary screen, torsin A project, cell lysate, small-molecule microarray, fluorescence 635/667 (AID 1065). To be noted: higher = more signal, COS7 lysate expressing mutant human TOR1A.
Assay [3] in a line: binders of probe aFGF2 on microarray, primary screen, stem cell growth factor project, biochemical, small-molecule microarray, fluorescence 635/667 (AID 1067).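 Further: measures binding of biotinylated aFGF2 protein to printed compounds on slides; z-score merges feature fluorescence and signal-to-noise across triplicate slides.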 To be noted: higher = more signal.
A short description of assay [4]: binders of probe aFGF10 on microarray, primary screen, stem cell growth factor project, biochemical, small-molecule microarray, fluorescence 635/667 (AID 1071).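 Further: score merges 667 nm spot intensity and signal to noise from triplicate slides.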 Particulars: higher = more signal.
Assay [5] deals with Neurogenic locus notch homolog protein 2 (Homo sapiens) (UniProt Q04721). Description: Notch2 binders on small-molecule microarrays, primary screen, biochemical, small-molecule microarray, 635 nm fluorescence, stem cell growth factors (AID 1073). Particulars: Notch2 binding, higher = more signal.
The target in assay [6] is Pro-neuregulin-1, membrane-bound isoform (Homo sapiens) (UniProt Q02297). Description: NRG1 binders on small-molecule microarrays, primary screen, psychiatric disease protein project, biochemical, small-molecule microarray, fluorescence 635/667 (AID 1075).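 Further: score combines 667 nm spot fluorescence with signal to noise.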 Particulars: NRG1 binding, 635 nm fluorescence, higher = more signal.
The subject of assay [7] is Neuregulin-1 EGF-like domain. Description: binders of neuregulin-1 EGF-like domain, primary screen, biochemical, small-molecule microarray, 635 nm fluorescence (AID 1081).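 Further: binding of the protein to compounds printed on small-molecule microarray slides.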 Particulars: small-molecule microarray binding, higher = more signal.
Assay [8] can be described thus: FRG1 promoter luciferase signal modulators, primary screen, FRG1 inhibition for FSHD, cell-based, C2C12 myotubes, firefly/Renilla luciferase, luminescence (AID 1084). To be noted: higher = more signal, called active from +8 up or from −8 down.
Assay [9] is described as follows: binders of probe aFST on microarray, primary screen, stem cell growth factor project, biochemical, small-molecule microarray, fluorescence 635/667 (AID 1086).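 Further: score merges 667 nm fluorescence with signal-to-noise of each printed compound spot.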 To be noted: higher = more signal.
Assay [10] is described as follows: binders of probe aHhip on microarray, primary screen, stem cell growth factor project, biochemical, small-molecule microarray, fluorescence 635/667 (AID 1087).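 Further: score merges spot fluorescence at 667nm with spot signal to noise ratio.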 To be noted: higher = more signal.

Structures are written as SMILES. Active and inactive are the calls of the source.

Neurogenic locus notch homolog protein 2 (Homo sapiens), sequence (Q04721 whole entry, looked up, canonical isoform): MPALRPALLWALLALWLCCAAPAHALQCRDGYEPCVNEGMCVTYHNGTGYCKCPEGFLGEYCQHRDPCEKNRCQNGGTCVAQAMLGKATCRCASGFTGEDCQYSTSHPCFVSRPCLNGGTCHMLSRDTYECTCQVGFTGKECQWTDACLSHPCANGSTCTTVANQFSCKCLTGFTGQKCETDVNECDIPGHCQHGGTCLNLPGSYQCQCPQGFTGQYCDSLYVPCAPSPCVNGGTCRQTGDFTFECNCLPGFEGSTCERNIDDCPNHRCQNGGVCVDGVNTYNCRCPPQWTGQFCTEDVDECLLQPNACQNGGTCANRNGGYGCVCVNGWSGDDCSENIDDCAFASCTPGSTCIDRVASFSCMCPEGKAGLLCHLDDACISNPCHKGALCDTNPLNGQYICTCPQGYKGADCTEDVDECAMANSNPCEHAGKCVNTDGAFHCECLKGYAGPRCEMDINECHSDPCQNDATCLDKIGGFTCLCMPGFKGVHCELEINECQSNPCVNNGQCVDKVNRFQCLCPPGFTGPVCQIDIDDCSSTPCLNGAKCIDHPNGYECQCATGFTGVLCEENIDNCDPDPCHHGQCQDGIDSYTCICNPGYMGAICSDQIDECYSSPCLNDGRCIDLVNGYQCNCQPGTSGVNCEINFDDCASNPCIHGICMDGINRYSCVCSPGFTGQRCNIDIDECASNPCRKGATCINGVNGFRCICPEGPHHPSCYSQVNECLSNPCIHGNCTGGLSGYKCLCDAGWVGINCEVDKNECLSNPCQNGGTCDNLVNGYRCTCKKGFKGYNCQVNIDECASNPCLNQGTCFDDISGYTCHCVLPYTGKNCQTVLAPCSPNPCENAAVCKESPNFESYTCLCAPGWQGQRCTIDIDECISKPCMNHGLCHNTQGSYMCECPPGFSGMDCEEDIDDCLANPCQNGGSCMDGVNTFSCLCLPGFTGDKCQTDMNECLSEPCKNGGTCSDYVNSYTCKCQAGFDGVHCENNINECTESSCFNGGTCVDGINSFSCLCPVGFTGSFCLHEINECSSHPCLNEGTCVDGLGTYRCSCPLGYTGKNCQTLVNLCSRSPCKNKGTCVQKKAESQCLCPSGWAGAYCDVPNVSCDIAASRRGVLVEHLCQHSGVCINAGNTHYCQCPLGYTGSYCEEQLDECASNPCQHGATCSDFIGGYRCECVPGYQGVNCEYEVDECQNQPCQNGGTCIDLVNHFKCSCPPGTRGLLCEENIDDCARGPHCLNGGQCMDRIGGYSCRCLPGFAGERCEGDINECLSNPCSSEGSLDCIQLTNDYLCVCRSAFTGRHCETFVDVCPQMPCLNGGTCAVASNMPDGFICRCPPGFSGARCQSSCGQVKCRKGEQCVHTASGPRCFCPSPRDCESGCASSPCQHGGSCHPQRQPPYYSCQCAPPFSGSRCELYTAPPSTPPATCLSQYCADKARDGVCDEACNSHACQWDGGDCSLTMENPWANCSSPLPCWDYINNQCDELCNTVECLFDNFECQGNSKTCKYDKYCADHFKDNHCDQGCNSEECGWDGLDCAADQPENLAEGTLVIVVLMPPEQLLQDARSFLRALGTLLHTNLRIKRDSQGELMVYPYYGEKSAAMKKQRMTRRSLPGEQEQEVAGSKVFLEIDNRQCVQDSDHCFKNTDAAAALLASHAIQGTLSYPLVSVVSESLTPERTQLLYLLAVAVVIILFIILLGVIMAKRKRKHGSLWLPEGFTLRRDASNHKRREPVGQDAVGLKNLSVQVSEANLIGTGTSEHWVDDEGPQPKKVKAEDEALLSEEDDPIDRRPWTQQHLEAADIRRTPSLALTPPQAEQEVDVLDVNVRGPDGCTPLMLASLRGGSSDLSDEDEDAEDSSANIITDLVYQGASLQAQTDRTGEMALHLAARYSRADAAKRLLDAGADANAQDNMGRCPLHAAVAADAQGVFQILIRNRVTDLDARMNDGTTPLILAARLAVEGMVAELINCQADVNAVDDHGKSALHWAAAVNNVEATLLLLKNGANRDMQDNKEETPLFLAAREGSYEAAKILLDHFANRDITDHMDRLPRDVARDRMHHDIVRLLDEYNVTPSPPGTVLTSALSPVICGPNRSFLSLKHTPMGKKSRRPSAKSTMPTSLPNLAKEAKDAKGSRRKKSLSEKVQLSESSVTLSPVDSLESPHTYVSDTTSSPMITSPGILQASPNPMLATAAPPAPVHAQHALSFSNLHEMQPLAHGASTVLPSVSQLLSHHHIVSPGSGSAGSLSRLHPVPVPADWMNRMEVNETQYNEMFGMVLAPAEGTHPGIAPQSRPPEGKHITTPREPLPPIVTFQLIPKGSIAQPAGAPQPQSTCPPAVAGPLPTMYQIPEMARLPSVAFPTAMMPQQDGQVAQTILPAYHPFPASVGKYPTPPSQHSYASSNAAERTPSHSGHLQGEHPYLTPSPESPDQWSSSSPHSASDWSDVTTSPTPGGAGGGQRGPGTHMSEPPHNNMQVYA
Pro-neuregulin-1, membrane-bound isoform (Homo sapiens), sequence (Q02297 whole entry, looked up, the tested form may be a part, canonical isoform): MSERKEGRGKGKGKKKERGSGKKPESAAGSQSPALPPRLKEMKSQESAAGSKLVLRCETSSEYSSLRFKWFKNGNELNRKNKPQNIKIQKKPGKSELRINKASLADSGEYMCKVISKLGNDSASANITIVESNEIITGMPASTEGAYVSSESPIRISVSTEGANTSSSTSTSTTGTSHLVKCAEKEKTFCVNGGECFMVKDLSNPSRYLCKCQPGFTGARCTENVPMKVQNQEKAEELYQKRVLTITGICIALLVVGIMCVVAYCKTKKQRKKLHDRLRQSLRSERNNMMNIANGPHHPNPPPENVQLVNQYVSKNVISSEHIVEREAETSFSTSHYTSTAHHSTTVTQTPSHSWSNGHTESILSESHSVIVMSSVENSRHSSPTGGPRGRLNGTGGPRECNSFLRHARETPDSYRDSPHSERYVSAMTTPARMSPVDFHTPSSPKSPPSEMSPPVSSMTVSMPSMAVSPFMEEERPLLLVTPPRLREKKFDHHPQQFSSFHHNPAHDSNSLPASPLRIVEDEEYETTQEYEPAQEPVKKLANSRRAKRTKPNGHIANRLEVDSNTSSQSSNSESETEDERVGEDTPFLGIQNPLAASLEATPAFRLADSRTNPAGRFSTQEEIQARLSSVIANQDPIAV

As to `[N-]=[N+]=NCc1ccccc1[C@@H]1OC(c2ccc(OCCCO)cc2)=N[C@]1(CCS(=O)(=O)c1ccccc1)C(=O)O`, the composite z-score in assay [1] was 0.561; in assay [2], -0.0845; in [3] it was 0.0116; in assay [4], 0.396; in [5], 0.797; in assay [6] it was 1.92. Further, the composite z-score is 0.733 in [7], 0.641 in assay [9] and -0.0994 in assay [10]. For the same molecule, the z-score in [8] was 5.28 (inactive).
Take `CCOC(=O)C[C@H]1[C@H](OC(=O)c2ccc(-c3ccccc3)cc2)[C@@H](NC(=O)CC(C)C)c2cc(OCCCO)ccc2N1C(=O)c1ccc2ccccc2n1`: the composite z-score was -0.459 in [1]; 0.176 in assay [2]; -0.149 in assay [3]; 0.205 in assay [4]; 0.458 in assay [5]; 0.491 in [6]. Besides, the results for the composite z-score in assay [7], in [9] and in assay [10] were 0.76, 0.185 and 0.1, respectively. The z-score in assay [8] is 0.375 (inactive).
For the molecule `O=c1cccc(-c2ccc([N+](=O)[O-])cc2)o1`, the composite z-score was -0.164 in [1]; -0.0642 in assay [2]; 0.0008 in assay [3]; 0.287 in assay [4]; 0.698 in assay [5]; -0.283 in assay [6]. Moreover, the values for the composite z-score in [7], in assay [9] and in assay [10] were 0.348, -0.192 and -0.0263, respectively. Moreover, the z-score in assay [8] was -0.0029 (inactive).
Take `O=C1OCCC/C=C\[C@H]2OC34C=CCN(c5ccc6ccccc6c5)C(=O)[C@H]3N(CCO)C(=O)[C@@H]4C12` (stereo not given in full): the composite z-score in assay [1] was 0.24; in assay [2], -0.514; in assay [3] it was -0.159; in assay [4], -0.818; in assay [5], -1.23; in [6], 1.6. Further, the figures for the composite z-score in assay [7], in assay [9] and in [10] were 1.04, -0.667 and -0.423, respectively. In assay [8], the z-score was 0.751 (inactive).
In the case of `COc1ccc(CCNC(=O)[C@@]2(Cc3ccccc3I)c3ccccc3C(=O)N(C3CCCCC3)[C@H]2c2ccc(CO)cc2)cc1`, the composite z-score is -0.0515 in assay [1]; -0.256 in assay [2]; -0.079 in assay [3]; -0.0337 in assay [4]; 0.281 in assay [5]; 0.56 in assay [6]. For the same molecule, the figures for the composite z-score in assay [7], in [9] and in assay [10] were 0.897, 0.384 and -0.0645, respectively. Also, the z-score in assay [8] is -4.25 (inactive).
With `C=C(COC)C(=O)CC[C@@H](OC(C)=O)c1cccc(OCCO)c1`, the composite z-score in [1] is -0.0369; in assay [2] it was -0.489; in assay [3], -0.085; in assay [4], 0.243; in assay [5], -0.0381; in assay [6], -0.372. In addition, the composite z-score in [7] is 0.691; in assay [9], -0.204; in assay [10] it was -0.249. In addition, the z-score in assay [8] was -0.721 (inactive).
On to `CC1CC/C=C\[C@H]2OC34C=CCN(c5ccc6ccccc6c5)C(=O)[C@H]3N(CCCO)C(=O)[C@@H]4C2C(=O)O1` (stereo not given in full), for which the composite z-score in assay [1] was 0.932; in assay [2], -0.541; in [3] it was -0.188; in assay [4], -1.25; in assay [5], -0.746; in assay [6] it was 1.19. In addition, the composite z-score in [7] is -0.459; in assay [9] it was -0.757; in assay [10] it was -0.19. The z-score in assay [8] is 2.62 (inactive).
As for `COc1cc(C(O)C2C=CC3C(=O)N(C)C(=O)C3N2Nc2ccccc2)cc(OC)c1OC` (stereo not given), the composite z-score was 1.3 in assay [1]; 0.723 in [2]; 0.341 in [3]; 0.602 in assay [4]; 1.25 in assay [5]; 1.83 in [6]. The composite z-score turned out to be 1.35 in [7], 1.53 in [9] and 0.592 in [10]. The z-score in assay [8] was -0.818 (inactive).
Turning to `CC(C)N1C(=O)c2ccccc2[C@@H](C(=O)NCCN2CCOCC2)[C@@H]1c1ccc(CO)cc1`, the composite z-score in assay [1] was 0.197; in [2], -0.831; in [3] it was -0.22; in assay [4] it was -1.54; in [5], -1.61; in assay [6], 1.12. Moreover, the composite z-score in assay [7] was 1.28; in assay [9], -0.727; in assay [10], -0.284. For the same molecule, the z-score in assay [8] was -0.571 (inactive).
Turning to `COCCOC(=O)N1C(=O)[C@@]2(c3ccccc31)[C@H](c1ccc(O)cc1)N1[C@H](c3ccccc3)[C@H](c3ccccc3)OC(=O)[C@H]1[C@@H]2C(=O)N1CCN(c2ncccn2)CC1`, the composite z-score in assay [1] was -0.224; in assay [2] it was 0.23; in assay [3], 0.0019; in assay [4] it was 0.644; in [5] it was 0.618; in assay [6] it was 0.647. Besides, the figures for the composite z-score in [7], in assay [9] and in assay [10] were 1.07, -0.165 and -0.0903, respectively. For the same molecule, the z-score in assay [8] was -1.27 (inactive).
For the molecule `CCCCC(CC)C(O)C1C=CC2C(=O)N(C)C(=O)C2N1Nc1ccccc1` (stereo not given), the composite z-score in assay [1] is -0.245; in [2], 0.0145; in assay [3], -0.0454; in assay [4], 0.264; in [5], 0.846; in assay [6], 0.517. The results for the composite z-score in assay [7], in assay [9] and in assay [10] were 1.16, 0.388 and -0.0994, respectively. Moreover, the z-score in assay [8] was -0.373 (inactive).
For the molecule `COCCOC(=O)N1C(=O)[C@@]2(c3cc(C#CC4=CCCCC4)ccc31)[C@H](C(=O)Nc1nc3ccccc3s1)[C@H]1C(=O)O[C@H](c3ccccc3)[C@H](c3ccccc3)N1[C@@H]2c1ccc(O)cc1`, the composite z-score was -0.528 in assay [1]; 1.39 in assay [2]; 0.0156 in [3]; 0.176 in assay [4]; 0.992 in assay [5]; 1.15 in [6]. Also, the composite z-score in assay [7] worked out at 1.03; in [9] it was 1.13; in assay [10], 0.103. Further, in assay [8], the z-score was 0.0402 (inactive).
Consider `C=CC[C@]1(C(=O)N2CCCCC2)N=C(c2ccc(OCCCO)cc2)O[C@H]1c1ccccc1CN=[N+]=[N-]`, for which the composite z-score was -0.25 in assay [1]; 0.516 in assay [2]; 0.238 in assay [3]; 0.546 in assay [4]; 1.42 in [5]; 1.17 in [6]. Further, the results for the composite z-score in assay [7], in assay [9] and in assay [10] were 1.24, 0.907 and -0.0699, respectively. Besides, in assay [8], the z-score is -1.08 (inactive).
